Assay [1] in a line: CCTE_Mundy_HCI_Cortical_Synap_Neur_Matur_NeuriteSpotCountPerNeuriteLength: CCTE's Synaptogenesis and Neurite Maturation Assay in rat cortical cells for Neurite Spot Count per Neurite Length, Mundy Lab (AID 2284210). An outline of the steps:
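Neurite-associated synapse density (synaptophysin puncta per unit neurite length) is measured by fluorescence high-content imaging in rat cortical cultures treated from DIV 7 and fixed at DIV 12, with DMSO as negative control.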

Assay [2] is described as follows: CCTE_Mundy_HCI_Cortical_Synap_Neur_Matur_BPCount: CCTE's Synaptogenesis and Neurite Maturation Assay in rat cortical cells for Branch Point Count, Mundy Lab (AID 2284211). Here is the method:
CCTE_Mundy_HCI_Cortical_Synap&Neurite_Matur is a multiplexed, cell-based-readout assay that uses rat primary cortical cells with measurements taken at 288.33 hours after chemical dosing in a microplate: 96-well plate.CCTE_Mundy_HCI_Cortical_Synap_Neur_Matur_BPCount is one of eight components of the CCTE_Mundy_HCI_Cortical_Synap&Neurite_Matur assay. It measures synaptogenesis and neurite maturation related to number of branch points using High Content Imaging of fluorescently labelled markers.[…] Using a type of morphology reporter, loss -of-signal activity can be used to understand developmental effects.
Cells are plated onto 96 well plates and allowed 2 hr for attachment to the substrate. At days in vitro (DIV) 5, Cytosine Arabinoside (AraC) is added to arrest glial cell growth. Chemicals are dosed and a media change is performed at DIV 7 of differentiation and is continued through DIV 12 when the experiment is terminated. Cells are fixed with […] and Hoechst Dye. Cells are stained using Millipore Mouse anti-MAP2MAB3418 (1:800) and Millipore Rabbit anti-Synaptophysinsc-1750 (1:250) primary antibodies and Alexa Fluor-488 goat anti-mouse and AlexaFluor-546 goat anti-rabbit secondary antibodies to label neuronal cell nuclei, synapses and neurites. A Cellomics ArrayScan VTi HCS Reader is used for automated image acquisition and analysis of neurite outgrowth.

Assay [3] in a line: CCTE_Mundy_HCI_Cortical_NOG_NeuriteCount: CCTE's Neurite Outgrowth Assay in rat cortical cells for Neurite Count, Mundy Lab (AID 2284212).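 Also: cells fixed about two days after chemical exposure began.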 Summed up:
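Rat cortical primary cells; compound added 2 h post-plating, 1/10 dilution of working solution. Anti-betaIII-tubulin/AF488 ICC; ArrayScan neurite count vs DMSO.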

Assay [4] in a line: CCTE_Mundy_HCI_Cortical_NOG_NeuriteLength: CCTE's Neurite Outgrowth Assay in rat cortical cells for Neurite Length, Mundy Lab (AID 2284213).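 As to AC50: neurites imaged about 48 to 50 h after chemical exposure began.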 An outline of the steps: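 First, rat primary cortical cells were plated and, 2 h later, given test chemical as a 1/10 dilution. Finally, βIII-tubulin immunostaining enabled automated imaging of neurite length.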
Assay [5] in a line: CCTE_Mundy_HCI_Cortical_Synap_Neur_Matur_NeuriteLength: CCTE's Synaptogenesis and Neurite Maturation Assay in rat cortical cells for Neurite Length, Mundy Lab (AID 2284214). An outline of the steps:
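DMSO-normalised neurite length, from high-content imaging of anti-MAP2-stained rat cortical cells fixed at DIV 12. Glia were suppressed with AraC (DIV 5) before chemical exposure from DIV 7.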

Assay [6] can be described thus: IUF_NPC1b_proliferation_BrdU_72hr: Leibniz Research Institute for Environmental Medicine (IUF) 72-hour Neural Progenitor Cell Bromodeoxyuridine (BrdU) Proliferation Assay (NPC1b) (AID 2284207). An outline of the steps:
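Neural progenitor spheres of human fetal origin are treated for three days; BrdU added for the last 16 h is quantified by luminescence ELISA, with DMSO as baseline and EGF/FGF omission as positive control.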

The nature of assay [7]: IUF_NPC1a_proliferation_area_72hr: Leibniz Research Institute for Environmental Medicine (IUF) 72-hour Neural Progenitor Cell Proliferation Area Assay (NPC1a) (AID 2284208). An outline of the steps:
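Proliferation is scored as sphere area gain in primary human fetal neural progenitors treated for 72 h in EGF/FGF-containing medium. Viability, LDH and BrdU readouts come from the same wells.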

A short description of assay [8]: IUF_NPC1_viability_72hr: Viability Assessment at 72 hours in the Leibniz Research Institute for Environmental Medicine (IUF) Neural Progenitor Cell Proliferation Assay (NPC1) (AID 2284209). Summed up:
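Three-day continuous exposure of human neural progenitor spheres under EGF/FGF-driven proliferation; cell viability scored by alamar blue signal versus DMSO.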

Assay [9] can be described thus: UKN2_HCS_IMR90_neural_migration: University of Konstanz (UKN) Leist Lab Neural Crest Cell Migration Assay in human induced IMR90 Pluripotent Stem Cells (UKN2) (AID 2284204). As to conditions: actives raise or lower the signal. The method, then: UKN2_HCS_IMR90 is a cell-based, multiplexed-readout assay screening for neural crest cell migration and cell viability that uses IMR90 (neural crest cells differentiated from iPSC), a human embryo cell line, with measurements taken at […] after chemical dosing in a microplate: 96-well plate. UKN2, also known as cMINC, is an assay that uses IMR90 cells (neural crest cells differentiated from iPSC) as a model of neural crest cell migration. 24 hr after cell seeding, cell migration was initiated and proceeded for 24 hr. Then, chemical was applied, and after 24 hr of exposure migration and viability were assessed using high-content imaging of cells stained with calcein-AM and Hoechst H-33342.UKN2_HCS_IMR90_neural_migration is an assay component measured from the UKN2_HCS_IMR90 assay. It is designed to make measurements of neural crest cell migration, a form of morphology reporter, as detected with Fluorescence intensity signals by HCS Fluorescent Imaging.The assay endpoint UKN2_HCS_IMR90_neural_migration was analyzed with bidirectional fitting relative to DMSO as the negative control and baseline of activity. Using a type of morphology reporter, gain or loss-of-signal activity can be used to understand developmental effects. To generalize the intended target to other relatable targets, this assay endpoint is annotated to the neurodevelopment intended target family, where the subfamily is neural crest cell migration.
The wells are coated with PLO/laminin/fibronectin. Then, silicone stoppers are placed into the wells of a 96-well plate. Cells are seeded around the stoppers and allowed to attach for 24 hours. Day 0: The silicone stoppers are removed and the medium is replaced with pre-warmed, fresh N2-S medium containing the cytokines EGF and FGF. Cells are allowed to migrate into the cell free area. Day 1: 25 ul of the 5x concentrated toxicants are added to the wells. The cells plus toxicants are incubated for 24 h. Day 2: Cells are stained with calcein-AM and Hoechst (H-33342) for 30 min before imaging with a high content imaging microscope. Quantification of migration and viability is done by high content imaging analysis.

Assay [10] in a line: UKN4_HCS_LUHMES_neurite_outgrowth: University of Konstanz (UKN) Leist Lab Neurite Outgrowth Assay in human LUHMES cells (UKN4) (AID 2284206). Conditions: actives raise or lower the signal. An outline of the steps: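 Neurite area in dopaminergic-model LUHMES neurons is measured by high-content imaging of calcein-AM after 24 h treatment starting shortly after day-2 replating; Hoechst staining tracks viability.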

Calls of active or inactive are those of the source. The calls were made as follows: active = hit-call score of the fitted dose curve at least 0.9, where 1 is the maximum; inactive = score below 0.9.

For `CC1(C)C(C=C(Cl)Cl)C1C(=O)OCc1cccc(Oc2ccccc2)c1` (stereo not drawn), the result in [1] was inactive. The AC50 in [2] was 8.52 µM (active); in assay [3], 78.2 µM (active); in assay [4], 83.7 µM (active); in assay [5] it was 8.65 µM (active).

In the case of `CSC(=O)c1cccc2nnsc12`, the AC50 in assay [6] was 0.796 µM (active). The outcome in assay [7], in assay [8], in assay [1], in assay [2], in [3] and in [4] was inactive. Also, in assay [5], the compound was called inactive.

With `Cc1nn(C)c(Oc2ccccc2)c1C=NOCc1ccc(C(=O)OC(C)(C)C)cc1`, the AC50 in assay [9] was 6.55 µM (active); in assay [6], 5.15 µM (active); in assay [7], 0.0215 µM (active); in assay [1] it was 0.00339 µM (active); in assay [2], 0.00291 µM (active); in assay [3], 0.0196 µM (active). Further, the AC50 in assay [4] is 0.0155 µM (active); in [5], 0.00265 µM (active). Besides, the result in assay [8] was inactive.

As for `CCN(CC)C(=O)c1cccc(C)c1`, the outcome in assay [9], in assay [7], in assay [8], in assay [1], in assay [2] and in assay [3] was inactive. In addition, the result in [4] and in assay [5] was inactive. Also, in [6], the AC50 was 92.7 µM (active).

Consider `C#CCOC(=O)[C@@H](C)Oc1ccc(Oc2ncc(Cl)cc2F)cc1`, for which the call in assay [9], in assay [6], in assay [8], in assay [1], in assay [2] and in [3] was inactive. The call in assay [4] and in assay [5] was inactive. In addition, the AC50 in assay [7] was 26.6 µM (active).

With `S=C([S-])NCCNC(=S)[S-].[Mn+2]`, the AC50 in [9] was 14.2 µM (active); in [10], 2.16 µM (active). Moreover, the compound was classed as inactive in assay [6], in assay [7], in assay [8], in assay [1], in assay [4] and in [5].

Turning to `CCCN(CCC)C(=O)SCC`, the compound was called inactive in assay [9], in assay [6], in assay [7], in [8], in assay [1] and in assay [2]. In addition, the outcome in [4] and in [5] was inactive.

For the compound `O=C(O)c1ccccc1`, the compound was called inactive in assay [6], in assay [7], in assay [8], in assay [1], in assay [2] and in [3]. The result in [4] and in [5] was inactive.

For `CC(C)(c1ccc(O)cc1)c1ccc(O)cc1`, the AC50 in assay [6] was 4.92 µM (active); in assay [5] it was 50 µM (active). Further, the call in assay [7], in assay [8], in assay [1] and in assay [4] was inactive.

Consider `S=C(S)NCCNC(=S)S.[Mn+2].[S-]C([S-])=NCCN=C([S-])[S-].[Zn+2]`, for which the compound was classed as inactive in assay [6], in assay [7], in [8], in assay [1], in assay [2] and in assay [3]. For the same compound, the compound was classed as inactive in [4] and in assay [5].

As a reminder, the AC50 is the concentration at which the activity in the assay is half-maximal.

Values taken from PubChem BioAssay (EPA / NIEHS).
